Test [1] can be described thus: qHTS assay to identify small molecule agonists of the RXR signaling pathway - cell viability counter screen (AID 1159529). Further: nearly all actives have a fitted effect of over 50% in size. Further: potency means the concentration at half of the fitted maximal effect. In outline: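 Counter screen: CellTiter-Glo luminescence. Cells: RXR-alpha-UAS-bla HEK 293T. Medium: 2% charcoal-stripped FBS. Treatment: 16 h, 37 C. Reagent incubation: 30 min, RT.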
A general note: Quantitative high-throughput screening tests each substance at several concentrations.

Test [2] can be described thus: qHTS assay to identify small molecule antagonists of the retinoid acid receptor (RAR) signaling pathway - cell viability counter screen (AID 1159551). Further: nearly all actives have a fitted effect of over 35% in size. In outline:
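Cytotoxicity counter screen in C3RL4 cells: 6 h compound exposure with 1 uM retinol (final), viability from cellular ATP by luminescence.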

Test [3] is described as follows: qHTS assay to identify small molecule antagonists of the retinoic acid receptor (RAR) signaling pathway (AID 1159552; further: nearly all actives have a fitted effect of over 50% in size). In outline:
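Antagonism of retinol-induced RARE reporter activity was measured in C3RL4 cells. Exposure to compounds and 1 uM final retinol lasted 6 hr at 37 C, with luminescence as endpoint.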

A short description of test [4]: qHTS assay to identify small molecule agonists of the retinoic acid receptor (RAR) signaling pathway (AID 1159553). Further: potency means the concentration at half of the fitted maximal effect. The gist of the method: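 Agonist activity was scored in C3RL4 cells bearing a retinoic acid response element luciferase construct. Cells were treated with compounds for 6 hr at 37 C, and luciferase signal was measured as luminescence.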
A short description of test [5]: qHTS assay to identify small molecule antagonists of the estrogen related receptor (ERR) signaling pathway - cell viability counter screen (AID 1224818). Further: potency means the concentration at half of the fitted maximal effect. In outline:
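Cells carrying the ERR pathway reporter were seeded and incubated for 6 hours before compound addition. After a 17.5-hour exposure at 37 C, live-cell protease activity was measured by CellTiter-Fluor fluorescence following 30 minutes of incubation.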

The nature of test [6]: qHTS assay to identify small molecule antagonists of the estrogen related receptor (ERR) signaling pathway (AID 1224819;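 further: luminescence from an ERR-driven luciferase reporter measured with One-Glo reagent; series mostly up to about 46 µM; nearly all actives have a fitted effect of over 50% in size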). The gist of the method: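 Compounds dissolved in DMSO were pin-transferred onto ERR cells that had been plated 6 h earlier, and cells were then incubated 18 h at 37 C; signal was luciferase luminescence via One-Glo.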
Test [7] can be described thus: qHTS assay to identify small molecule agonists of the estrogen related receptor (ERR) signaling pathway (AID 1224820). Further: potency means the concentration at half of the fitted maximal effect. The gist of the method:
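ERR reporter cell line (from NTP), 2,000 cells/well, incubated 6 h before compound addition, then 18 h at 37 C. Luminescence measured 30 min after One-Glo reagent at room temperature.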

Test [8] deals with estrogen-related receptor alpha (ERRalpha) with PGC-1alpha coactivator, human. The experiment in a line: qHTS assay to identify small molecule antagonists of the estrogen related receptor signaling pathway with the pleiotropic PPARgamma coactivator (PGC) (AID 1224821; calls by dose curve;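 further: series mostly up to about 46 µM; lower luminescence signal means antagonism of PGC/ERR signalling; nearly all actives have a fitted effect of over 50% in size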). The gist of the method:
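PGC/ERR reporter cell line, plated 6 h before compound addition, then exposed 18 h at 37 °C. Luciferase activity read by luminescence 30 min after One-Glo addition; decrease indicates antagonism.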

Test [9] can be described thus: qHTS assay to identify small molecule agonists of the estrogen related receptor signaling pathway with the pleiotropic PPARgamma coactivator (PGC) (AID 1224823). Further: potency means the concentration at half of the fitted maximal effect. The gist of the method: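 PGC/ERR reporter cells seeded 6 h, then exposed to compounds (23 nL in DMSO) for 18 h at 37 C. One-Glo luciferase luminescence read after 30 min at room temperature.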
Test [10] can be described thus: qHTS assay to identify small molecule antagonists of the estrogen related receptor (ERR) signaling pathway from Tox21 library - cell viability counter screen (AID 1224834). Further: nearly all actives have a fitted effect of over 30% in size. Further: potency means the concentration at half of the fitted maximal effect. The gist of the method: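 Cytotoxicity of test substances is gauged in the same ERR cells used for the antagonist screen, after 17.5 h of compound treatment at 37 C, by CellTiter-Fluor fluorescence measured after 30 min.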

Test [11] deals with Luciferin 4-monooxygenase (Photinus pyralis) (UniProt P08659). The experiment in a line: qHTS assay to identify small molecule inhibitors of firefly luciferase (AID 1224835). Further: nearly all actives have a fitted effect of over 25% in size. Further: potency means the concentration at half of the fitted maximal effect. In outline: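 Quantitative HTS format; KM concentrations of both substrates. Purified P. pyralis FLuc activity quantified from luminescence images.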
Luciferin 4-monooxygenase (Photinus pyralis), sequence (P08659 whole entry, looked up): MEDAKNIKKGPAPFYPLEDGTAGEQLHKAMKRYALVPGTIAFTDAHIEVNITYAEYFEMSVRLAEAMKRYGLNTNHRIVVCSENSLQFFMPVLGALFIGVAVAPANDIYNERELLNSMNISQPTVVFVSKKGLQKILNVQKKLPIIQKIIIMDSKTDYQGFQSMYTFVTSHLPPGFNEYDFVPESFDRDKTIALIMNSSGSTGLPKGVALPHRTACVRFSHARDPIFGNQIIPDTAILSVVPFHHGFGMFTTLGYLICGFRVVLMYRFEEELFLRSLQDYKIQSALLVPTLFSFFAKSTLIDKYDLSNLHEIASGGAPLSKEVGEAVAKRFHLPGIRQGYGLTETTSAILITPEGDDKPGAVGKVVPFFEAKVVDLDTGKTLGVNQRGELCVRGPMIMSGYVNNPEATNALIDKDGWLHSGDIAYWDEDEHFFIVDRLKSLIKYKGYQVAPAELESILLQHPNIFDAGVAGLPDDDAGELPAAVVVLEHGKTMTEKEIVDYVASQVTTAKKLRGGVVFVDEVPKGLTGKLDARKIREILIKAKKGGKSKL
Test [12] has as its target Nuclear receptor subfamily 1 group I member 3 (Homo sapiens) (UniProt Q14994). Nature of the test: qHTS assay to identify small molecule antagonists of the constitutive androstane receptor (CAR) signaling pathway (AID 1224838). Further: nearly all actives have a fitted effect of over 40% in size. The gist of the method: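 Compounds were titrated across 15 concentrations onto HepG2 cells double-stably expressing hCAR and a CYP2B6-2.2kb reporter, together with 50 nM CITCO (final). After 24 h at 37 C, luciferase activity was measured by luminescence.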

For test [13] the target is unchanged. The experiment in a line: qHTS assay to identify small molecule agonists of the constitutive androstane receptor (CAR) signaling pathway (AID 1224839). Further: nearly all actives have a fitted effect of over 15% in size. Further: potency means the concentration at half of the fitted maximal effect. In outline: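 Readout: firefly luciferase luminescence via ONE-Glo. System: HepG2 double-stable for hCAR and CYP2B6-2.2kb. Conditions: 15-point compound titration, PK11195 at 0.75 uM final, 24 h incubation.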

Test [14] in a line: qHTS assay to identify small molecule antagonists of the estrogen related receptor signaling pathway with the pleiotropic PPARgamma coactivator (PGC) from Tox21 10K library - cell viability counter screen (AID 1224840; active means well fitted cell-killing curve with a large enough effect in the repeat runs, not every such curve was filed as active; further: nearly all actives have a fitted effect of over 40% in size; further: potency means the concentration at half of the fitted maximal effect). In outline:
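Step one, plate 2,000 PGC/ERR cells per well; step two, incubate 6 h at 37 C/5% CO2; step three, pin-transfer compounds; step four, incubate 17.5 h; step five, add CellTiter-Fluor and read fluorescence after 30 min.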

The nature of test [15]: qHTS assay to identify small molecule antagonists of the estrogen related receptor signaling pathway with the pleiotropic PPARgamma coactivator (PGC) from Tox21 10K library (AID 1224841; call rule not given here; further: potency means the concentration at half of the fitted maximal effect). The gist of the method: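 Antagonism in this quantitative HTS is taken from loss of luciferase signal in PGC/ERR cells. Cells (2,000/well) are treated with compounds in DMSO after a 6 h settling period and read by One-Glo luminescence after 18 h.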

A short description of test [16]: qHTS assay to identify small molecule agonists of the estrogen related receptor signaling pathway with the pleiotropic PPARgamma coactivator (PGC) from Tox21 10K library (AID 1224842). Further: nearly all actives have a fitted effect of over 15% in size. Further: potency means the concentration at half of the fitted maximal effect. In outline:
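PGC/ERR reporter cells (NTP line) were seeded 2,000 per well, rested 6 h at 37 C/5% CO2, then pin-dosed with compounds in DMSO for 18 h at 37 C; luciferase read by One-Glo luminescence after 30 min at room temperature.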

Test [17] deals with Thyrotropin receptor (Homo sapiens) (UniProt P16473). The experiment in a line: qHTS assay to identify small molecule agonists of the thyroid stimulating hormone receptor (TSHR) signaling pathway (AID 1224843; calls by dose curve; further: nearly all actives have a fitted effect of over 45% in size). In outline:
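Cell line HEK293 with TSHR; density 800/well. Exposure 30 min RT. Readout HTRF cAMP (cAMP-d2/anti-cAMP-cryptate), 1 h RT before reading.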

A short description of test [18]: qHTS assay to identify small molecule agonists of the constitutive androstane receptor (CAR) signaling pathway - cell viability counter screen (AID 1224836). Further: series mostly up to about 92 µM; nearly all actives have a fitted effect of over 45% in size. In outline:
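Double-stable HepG2 hepatoma cells (hCAR plus CYP2B6-2.2kb) are treated for 23 h at 37 C with test compounds in 15-point concentration series. PK11195 at 0.75 uM final is co-added. Cell viability is quantified by CellTiter-Fluor.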

Test [19] in a line: qHTS assay to identify small molecule antagonists of the constitutive androstane receptor (CAR) signaling pathway - cell viability counter screen (AID 1224837). Further: series mostly up to about 92 µM; nearly all actives have a fitted effect of over 45% in size. In outline: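 Multiplexed cytotoxicity read-out for the CAR antagonist screen: double-stable HepG2-CYP2B6-hCAR cells co-treated with 50 nM CITCO (final) and compound over 15 concentrations, incubated 23 hr, then assessed by CellTiter-Fluor fluorescence.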

Records with an inconclusive call do not appear. The source made the active and inactive calls. Unless noted, the call rests on the fitted dose curve; in most records, active means well fitted curve in the direction sought with a large enough effect in the repeat runs; inconclusive means weak or mixed curves; inactive means no such curve, though single readings can be large; an effect the other way counts as inactive or inconclusive.

Results on 10 molecules are retold here after PubChem BioAssay (Tox21).

Thyrotropin receptor (Homo sapiens), sequence (P16473 whole entry, looked up): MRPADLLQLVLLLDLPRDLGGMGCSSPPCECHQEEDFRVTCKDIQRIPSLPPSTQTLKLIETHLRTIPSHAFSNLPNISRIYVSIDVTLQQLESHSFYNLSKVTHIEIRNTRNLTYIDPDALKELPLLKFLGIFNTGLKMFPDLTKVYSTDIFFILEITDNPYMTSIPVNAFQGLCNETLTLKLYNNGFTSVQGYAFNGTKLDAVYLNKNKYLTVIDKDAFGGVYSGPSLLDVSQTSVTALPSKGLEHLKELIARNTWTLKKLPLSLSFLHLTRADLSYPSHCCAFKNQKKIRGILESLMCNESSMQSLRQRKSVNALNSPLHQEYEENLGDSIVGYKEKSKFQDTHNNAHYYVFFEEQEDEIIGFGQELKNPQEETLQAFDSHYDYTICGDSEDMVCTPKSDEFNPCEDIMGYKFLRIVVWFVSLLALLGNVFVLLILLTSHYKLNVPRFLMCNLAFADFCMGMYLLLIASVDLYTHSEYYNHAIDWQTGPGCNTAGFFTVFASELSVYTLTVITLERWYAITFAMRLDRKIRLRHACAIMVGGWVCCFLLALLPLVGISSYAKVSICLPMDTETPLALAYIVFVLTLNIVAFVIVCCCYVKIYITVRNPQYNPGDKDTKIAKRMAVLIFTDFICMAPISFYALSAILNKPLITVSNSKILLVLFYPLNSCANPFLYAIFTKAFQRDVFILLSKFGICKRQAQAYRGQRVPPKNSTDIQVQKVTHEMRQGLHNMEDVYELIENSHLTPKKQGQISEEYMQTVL
Nuclear receptor subfamily 1 group I member 3 (Homo sapiens), sequence (Q14994 whole entry, looked up): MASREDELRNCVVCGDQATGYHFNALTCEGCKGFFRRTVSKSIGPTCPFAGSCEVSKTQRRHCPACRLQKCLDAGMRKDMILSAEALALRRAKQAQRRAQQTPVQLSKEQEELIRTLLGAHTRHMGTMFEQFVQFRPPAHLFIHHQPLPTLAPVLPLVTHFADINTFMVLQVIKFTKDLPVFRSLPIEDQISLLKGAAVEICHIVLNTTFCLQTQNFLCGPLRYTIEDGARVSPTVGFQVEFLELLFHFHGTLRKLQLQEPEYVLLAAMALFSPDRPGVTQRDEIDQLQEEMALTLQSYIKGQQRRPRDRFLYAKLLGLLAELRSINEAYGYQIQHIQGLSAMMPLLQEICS

For `Nc1ccc(N=Nc2ccccc2)cc1`, the Potency entry in test [1], in test [2], in test [3], in test [6], in [8] and in test [12] was “inactive” each time. Further, the Potency entry in [15] and in test [17] was “inactive” in each case. Besides, the Potency in test [4] was 0.386 µM (active); in test [5] it was 31.8 µM (active); in test [7] it was 10.1 µM (active); in [9], 14.2 µM (active); in test [10] it was 24.3 µM (active); in test [11], 2.24 µM (active). In addition, the results for the Potency in [13], in [14] and in [16] were 30.6 µM (active), 24.3 µM (active) and 3.06 µM (active), respectively.

For `O=[N+]([O-])C(Br)Br`, the Potency result in [1], in test [2], in [3], in test [4], in test [10] and in [18] was “inactive” throughout. Further, the Potency entry in test [19], in test [12], in test [14], in test [16] and in [17] was “inactive” each time. The Potency in [11] is 28.3 µM (active).

Turning to `O=C(NC(=O)c1ccccc1Cl)Nc1ccc(OC(F)(F)F)cc1`, the Potency result in [1], in test [2], in test [3], in test [4], in test [10] and in [11] was “inactive” throughout. In addition, the Potency result in test [18], in test [19], in [12], in [13], in test [14] and in test [17] was “inactive” each time.

Consider `O=C(CCCCl)c1ccc(F)cc1`, for which the Potency result in [1], in [2], in [3], in test [10], in [18] and in test [19] was “inactive” in each case. Also, the Potency result in test [12], in test [14], in test [15] and in test [17] was “inactive” in each case. Besides, the Potency in test [4] is 26.6 µM (active); in test [11], 15.5 µM (active).

In the case of `CN1C2CCC(C)(C)C1CC(OC(=O)C(O)(c1cccs1)c1cccs1)C2` (stereo not drawn), the Potency result in [1], in test [2], in test [3], in test [4], in [10] and in test [11] was “inactive” each time. Also, the Potency entry in test [18], in test [19], in [12], in [13], in test [14] and in test [17] was “inactive” throughout.

Take `CN/C(=N\[N+](=O)[O-])NCc1cnc(Cl)s1`: the Potency entry in test [1], in test [2], in test [3], in test [4], in test [10] and in test [11] was “inactive” in each case. Further, the Potency entry in test [18], in test [19], in test [12] and in [14] was “inactive” each time.

With `C[C@]12CC[C@H]3[C@@H](CCC4=CC(=O)CC[C@@H]43)[C@@H]1CC[C@@H]2OC(=O)CCc1ccco1`, the Potency in [1] is 23.9 µM (active). The Potency entry in test [2], in test [3], in test [4], in test [10], in test [11] and in test [18] was “inactive” throughout. For the same molecule, the Potency result in [19], in test [12], in test [13], in test [14] and in [17] was “inactive” each time.

In the case of `CC(C)[C@@H](Nc1ccc(C(F)(F)F)cc1Cl)C(=O)OC(C#N)c1cccc(Oc2ccccc2)c1` (stereo partly drawn), the Potency result in [1], in [2], in [3], in [4], in [10] and in [11] was “inactive” throughout. Besides, the Potency entry in test [18], in test [19], in test [12], in test [13] and in test [14] was “inactive” each time.

Take `CCCCON=O`: the Potency result in test [1], in test [2], in test [3], in test [4], in [10] and in test [11] was “inactive” each time. Further, the Potency entry in test [18], in test [19], in test [12], in test [13], in test [14] and in [17] was “inactive” throughout. For the same molecule, the Potency in test [15] was 49.8 µM (active).

Consider `CC1CN1` (stereo not drawn), for which the Potency result in test [1], in test [2], in test [3], in test [4], in test [10] and in test [11] was “inactive” each time. Also, the Potency entry in [18], in [19], in [12], in [13], in test [14] and in [17] was “inactive” each time.
